The values below come from the supplement of paper PMC12494721.

Counter-ions that a name gives are not always drawn.

For the first experiment, the system named is Escherichia coli IAI1. The experiment is described as follows: growth (OD595) fold change vs plate DMSO controls (fold change (ratio)); higher = more growth. The conditions noted are these: incubation time: 27 h, anaerobic, 37 °C. The method, boiled down:
(§1)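 To obtain OD, 595 nm absorbance readings were blank-subtracted, corrected for compound background using 20 µM compound solutions in water, and multiplied by a calibration factor of 5. They came from 96-well mGAM cultures grown anaerobically for 27 h at 37 °C and shaken before reading. Growth is the fold change relative to the median of plate DMSO controls. Two biological replicates were averaged, and fold changes above 1.5 were set to NA.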
On to `CC1=C(C(=O)O)N2C(=O)[C@@H](NC(=O)[C@H](N)c3ccc(O)cc3)[C@H]2SC1` [Cefadroxil] (20 µM), for which the growth came to 1.03.

Consider `OC[C@H]1O[C@@](CO)(O[C@H]2O[C@H](CO)[C@@H](O)[C@H](O)[C@H]2O)[C@@H](O)[C@@H]1O` [Sucrose] (50 µM), for which the growth was found to be 0.938. On the same count and under the same terms, to `CCN(CC)CCOC(=O)C(c1ccccc1)C1CCCCC1` (stereo not drawn) [Drofenine hydrochloride] (20 µM) belongs 0.977. On the same count and under the same terms, to `CN(C)CCCN1c2ccccc2Sc2ccccc21` [Promazine hydrochloride] (20 µM) belongs 0.959. With `CCc1cccc(CC)c1NC(=O)CN(CC(=O)O)CC(=O)O` [Etifenin] (20 µM), the growth was found to be 1. Same read-out and setting: with `CC(Cc1cccc(C(F)(F)F)c1)NCCOC(=O)c1ccccc1` (stereo not drawn) [Benfluorex] (20 µM) the figure was 0.988; with `Cn1c(=O)c2c(ncn2C)n(C)c1=O` [Caffeine] (20 µM), 0.986. The same measure, in the same setting: to `O=c1[nH]c(=O)n([C@H]2C[C@H](O)[C@@H](CO)O2)cc1C(F)(F)F` [Trifluridine] (20 µM) belongs 1.04; to `CCOC(=O)NNc1nncc2ccccc12` [Todralazine hydrochloride] (20 µM), 1.14.

The next experiment relates to Klebsiella aerogenes DSM 30053. The description is as above. Conditions: incubation time: 27 h, anaerobic, 37 °C. The method, boiled down: as §1
On to `CC(N)(Cc1ccc(O)c(O)c1)C(=O)O` (stereo not drawn) [(L) Methyldopa] (20 µM), for which the growth stood at 1.

For `CN[C@@H]1[C@H](O[C@H]2[C@H](O[C@H]3[C@H](O)[C@@H](O)[C@H](N=C(N)N)[C@@H](O)[C@@H]3N=C(N)N)O[C@@H](C)[C@]2(O)C=O)O[C@@H](CO)[C@H](O)[C@H]1O` [Streptomycin sulfate] (20 µM), the growth was found to be 0.957. Turning to `CCOC(=O)c1ccc(OC(=O)CCCCCNC(=N)N)cc1` [Gabexate mesilate] (20 µM), the growth worked out at 0.974. On the same count and under the same terms, with `NS(=O)(=O)c1cc(C(=O)O)c(NCc2ccco2)cc1Cl` [Furosemide] (20 µM) the figure was 1.04; with `CC(C)(Oc1ccc(Cl)cc1)C(=O)O` [Clofibric acid] (20 µM), 1.02. Same read-out and setting: with `Cc1ccc(C(C)NC(=O)[C@@H](NC(=O)OC(C)C)C(C)C)cc1` (stereo partly drawn) (20 µM) the figure was 1.04.

For the compound `COC(c1ccccc1)(c1ccccc1)[C@H](Oc1nc(C)cc(C)n1)C(=O)O` [Ambrisentan] (20 µM), the growth was found to be 0.991. Still for that read-out and setting: to `CN1CCN(CCCN2c3ccccc3Sc3ccc(C(F)(F)F)cc32)CC1` [Trifluoperazine dihydrochloride] (20 µM) belongs 1.05.

Take `C[N+](C)(CCOc1ccccc1)Cc1ccccc1.O=C([O-])c1cc2ccccc2cc1O` [Bephenium hydroxynaphthoate] (20 µM): the growth was 0.976. For `c1ccc2cc3c(ccc4ccccc43)cc2c1` [Benz[a]anthracene] (20 µM), the growth worked out at 1.02. On the same count and under the same terms, with `C[C@H]1C[C@H]2[C@@H]3CCC4=CC(=O)C=C[C@]4(C)[C@@]3(F)[C@@H](O)C[C@]2(C)[C@@]1(O)C(=O)CO` [Betamethasone] (20 µM) the figure was 1.13. Still for that read-out and setting: with `NC[C@H]1O[C@H](O[C@H]2[C@H](O[C@@H]3O[C@H](CO)[C@@H](O)[C@H]3O)[C@@H](O)[C@H](N)C[C@@H]2N)[C@H](N)[C@@H](O)[C@@H]1O` [Ribostamycin sulfate salt] (20 µM) the figure was 0.972; with `CCOC(=O)C1=C[C@]2(CC)CCCN3CCc4c(n1c1ccccc41)[C@@H]32` [Vinpocetine] (20 µM), 1.03. On the same count and under the same terms, with `CCOC1O[C@H]([C@@H](COCc2ccccc2)OCc2ccccc2)[C@H](OCc2ccccc2)[C@H]1O` (stereo partly drawn) [Tribenoside] (20 µM) the figure was 0.99. As to `NCCCC[C@H](N[C@@H](CCc1ccccc1)C(=O)O)C(=O)N1CCC[C@H]1C(=O)O` [Lisinopril] (20 µM), the growth stood at 1.14. Turning to `CC(C)(C)NC[C@H](O)c1ccc(O)c(CO)c1` [Levalbuterol hydrochloride] (20 µM), the growth amounted to 1.01.

As to `O=C(CCCl)NCc1ccccc1` [Beclamide] (20 µM), the growth is 1. As for `Cc1onc(-c2ccccc2Cl)c1C(=O)N[C@@H]1C(=O)N2[C@@H]1SC(C)(C)[C@@H]2C(=O)O` [Cloxacillin sodium salt] (20 µM), the growth was determined as 1.08. `CCN1CCCC1CNC(=O)c1cc(S(N)(=O)=O)ccc1OC` (stereo not drawn) [Sulpiride] (20 µM): the growth came to 0.981. On to `CCOc1ccc(NC(N)=O)cc1` [(4-Ethoxyphenyl)urea] (50 µM), for which the growth is 0.994.

For `O=C1OC(CN2CCOCC2)CN1/N=C/c1ccc([N+](=O)[O-])o1` (stereo not drawn) [Furaltadone hydrochloride] (20 µM), the growth came out at 0.945. On the same count and under the same terms, to `Cc1cc(N)c2ccccc2[n+]1CCCCCCCCCC[n+]1c(C)cc(N)c2ccccc21` [Dequalinium dichloride] (20 µM) belongs 1.11. On the same count and under the same terms, with `Cc1ccc(C(=O)c2ccc(CC(=O)O)n2C)cc1` [Tolmetin sodium salt dihydrate] (20 µM) the figure was 1.01; with `CCCSc1nc(N[C@@H]2C[C@H]2c2ccc(F)c(F)c2)c2nnn([C@@H]3C[C@H](OCCO)[C@@H](O)[C@H]3O)c2n1` [Ticagrelor] (20 µM), 1.02; with `CNc1ncnc2c1ncn2[C@@H]1O[C@H](CO)[C@@H](O)[C@H]1O` [N6-methyladenosine] (20 µM), 1.02. Same read-out and setting: with `Cc1c(N(C)CS(=O)(=O)O)c(=O)n(-c2ccccc2)n1C` [Dipyrone sodium salt] (20 µM) the figure was 1.07; with `CN(c1nccc(=O)[nH]1)C1CCN(c2nc3ccccc3n2Cc2ccc(F)cc2)CC1` [Mizolastine] (20 µM), 1.04; with `CC(CN(C)C)C(C)(O)Cc1ccc(Cl)cc1` (stereo not drawn) [Clobutinol hydrochloride] (20 µM), 1.02. With `Oc1c(Cl)cc(Cl)c2cccnc12` [Chloroxine] (20 µM), the growth came to 1.02. For the compound `CC(=O)OCC(=O)[C@@]1(O)CC[C@H]2[C@@H]3CCC4=CC(=O)CC[C@]4(C)[C@@]3(F)[C@@H](O)C[C@@]21C` [Fludrocortisone acetate] (20 µM), the growth came to 1.03. Same read-out and setting: to `CC1=C(C(=O)O)N2C(=O)[C@@H](NC(=O)[C@H](N)c3ccc(O)cc3)[C@H]2SC1` [Cefadroxil] (20 µM) belongs 1; to `OC[C@H]1O[C@@](CO)(O[C@H]2O[C@H](CO)[C@@H](O)[C@H](O)[C@H]2O)[C@@H](O)[C@@H]1O` [Sucrose] (50 µM), 1.09; to `CCN(CC)CCOC(=O)C(c1ccccc1)C1CCCCC1` (stereo not drawn) [Drofenine hydrochloride] (20 µM), 1. Same read-out and setting: with `CN(C)CCCN1c2ccccc2Sc2ccccc21` [Promazine hydrochloride] (20 µM) the figure was 0.962. Same read-out and setting: to `CCc1cccc(CC)c1NC(=O)CN(CC(=O)O)CC(=O)O` [Etifenin] (20 µM) belongs 1.08; to `CC(Cc1cccc(C(F)(F)F)c1)NCCOC(=O)c1ccccc1` (stereo not drawn) [Benfluorex] (20 µM), 0.966. As to `Cn1c(=O)c2c(ncn2C)n(C)c1=O` [Caffeine] (20 µM), the growth turned out to be 0.977. Consider `O=c1[nH]c(=O)n([C@H]2C[C@H](O)[C@@H](CO)O2)cc1C(F)(F)F` [Trifluridine] (20 µM), for which the growth stood at 0.99.

In the case of `CCOC(=O)NNc1nncc2ccccc12` [Todralazine hydrochloride] (20 µM), the growth is 1.04.
